Assay [1] concerns Wnt5a (protein binding on small-molecule microarray). Briefly: Wnt5a binders on small-molecule microarray, primary screen, biophysical, 635/667 nm fluorescence (AID 1142).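 Note: fluorescence read at 667 nm with signal to noise per printed feature.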 The settings on record: 635 nm fluorescence, higher = more signal.
Assay [2] in a line: cell viability in Huh7 cells, primary screen, cytotoxicity control for HCV replication inhibitor project, CellTiter-Glo luminescence, basal, 48 h (AID 1143).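 Note: Huh7 hepatoma cells carrying a hepatitis C replication reporter with no stimulus; test concentration not given here.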 The note with it: Huh7 HCV replicon, higher = more signal, called active from +8 up or from −8 down.
Assay [3] in a line: P. aeruginosa biofilm formation inhibitors, primary screen, PAO1 strain, BacTiter-Glo luminescence, LB-PBS (AID 1144). The settings on record: 12 h, higher = more signal.
A short description of assay [4]: CREB reporter modulators without forskolin, primary screen, cell-based, PC12, CRE-LacZ reporter, unstimulated (AID 1145). The settings on record: no forskolin, luminescence, 4.5 h, higher = more signal, called active from +8 up or from −8 down.
The nature of assay [5]: CREB reporter modulators under forskolin, primary screen, cell-based, PC12, CRE-LacZ reporter, forskolin-stimulated (AID 1146).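 Note: PC12 cells with 6xCRE LacZ reporter stimulated by forskolin 10 µM; beta-galactosidase reporter signal reflecting CREB driven transcription.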 The settings on record: luminescence, 4.5 h, higher = more signal, called active from +8 up or from −8 down.
Assay [6] concerns the target Streptavidin (Streptomyces avidinii) (UniProt P22629). Briefly: streptavidin binders on small-molecule microarray, primary screen, artefact control for SMM compound annotation, biophysical, 635/667 nm fluorescence (AID 1147).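 Note: signal reflects streptavidin binding to arrayed compounds as a control protein.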 The note with it: streptavidin binding, higher = more signal.
The nature of assay [7]: small-molecule binders of probe aInhba, primary screen, biochemical, small-molecule microarray, 635/667 nm fluorescence (AID 1148).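 Note: score merges 667nm spot fluorescence with signal-to-noise for antibody binding to printed compounds.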 The note with it: higher = more signal.
The target in assay [8] is Torsin-1A (Homo sapiens) (UniProt O14656). The assay can be described thus: torsin A binders from cell lysate, primary screen, small-molecule microarray, wild-type, 635/667 nm (AID 1149). The note with it: COS7 hTOR1A-WT lysate, 635 nm fluorescence, higher = more signal.
The target is the same in assay [9]. Briefly: small-molecule binders of mutant TOR1A in lysate, primary screen, cell lysate, small-molecule microarray, COS7 lysate, 635/667 nm fluorescence (AID 1150).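 Note: score pools 667 nm emission and signal to noise measuring lysate protein binding.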 The settings on record: COS7 hTOR1A mutant lysate, 635 nm fluorescence, higher = more signal.
The subject of assay [10] is Sonic hedgehog protein (Shh). The assay can be described thus: small-molecule binders of Shh protein, primary screen, biochemical, small-molecule microarray, 635/667 nm fluorescence (AID 1151).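 Note: Shh protein binding to compounds spotted on small-molecule microarray slides; score combines spot fluorescence intensity with signal-to-noise across triplicate slides.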 The note with it: small-molecule microarray binding, 635 nm fluorescence; higher = more signal.
Assay [11] is described as follows: E. coli DRC41 culture turbidity changes, primary screen, E. coli filamentation inducer project, strain DRC41, OD650, 48 h (AID 1152).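 Note: E. coli MC1000 strain DRC41 lacking acrAB efflux pump and sulA.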 The note with it: E. coli DRC41 (acrAB sulA), higher = more signal, called active from +8 up or from −8 down.
Assay [12] can be described thus: small-molecule binders of probe aLefty1, primary screen, biochemical, small-molecule microarray, 635/667 nm fluorescence (AID 1153).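 Note: score merges spot fluorescence with signal-to-noise ratio from the scanned slide images.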 The note with it: higher = more signal.
Assay [13] in a line: PSAC antagonists in infected red cells, primary screen, cell-based, P. falciparum Indochina, OD700, 1 h (AID 1154). The settings on record: P. falciparum Indochina infected RBC osmotic lysis, higher = more signal, called active from +8 up or from −8 down.
Assay [14] in a line: PSAC antagonists in infected red cells, primary screen, cell-based, P. falciparum Indochina, OD700, 2 h (AID 1155).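 Note: lysis reports solute entry through the parasite surface anion channel PSAC; channel blockers reduce lysis of infected cells.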 The settings on record: P. falciparum Indochina infected erythrocytes, osmotic lysis OD700; higher = more signal, called active from +8 up or from −8 down.
A short description of assay [15]: osmotic lysis modulators in infected erythrocytes, primary screen, PSAC antagonist project, cell-based, P. falciparum Indochina, OD700, 3 h (AID 1156). The settings on record: higher = more signal, called active from +8 up or from −8 down.
A short description of assay [16]: PSAC antagonists in infected red cells, primary screen, cell-based, P. falciparum Indochina, OD700, 18 h (AID 1157). The settings on record: P. falciparum Indochina infected erythrocytes, osmotic lysis OD700, 18 h; higher = more signal, called active from +8 up or from −8 down.
The nature of assay [17]: modulators of S6 phosphorylation in cells, primary screen, cell-based, A549, cytoblot, luminescence, serum-stimulated (AID 1158).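 Note: serum-stimulated A549 lung adenocarcinoma cells; signal is phosphorylated S6 detected by cytoblot immunostaining with HRP secondary.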 The note with it: A549 phospho-S6 cytoblot, 5 h, higher = more signal.
In assay [18] the target is NADPH oxidase 2 (Homo sapiens) (UniProt P04839). The assay can be described thus: NOX2-dependent H2O2 signal modulators, primary screen, NOX inhibitor project, cell-based, HEK293-NOX2, PMA-stimulated, Amplex Red fluorescence (AID 1159). Note: test concentration not given here. The settings on record: 45 min, higher = more signal, called active from +8 up or from −8 down.
In assay [19] the target is NADPH oxidase 4 (Homo sapiens) (UniProt Q9NPH5). The assay can be described thus: NOX4-dependent H2O2 signal modulators, primary screen, NOX inhibitor project, cell-based, HEK293-NOX4, tetracycline-induced, Amplex Red fluorescence (AID 1160). The note with it: 45 min, higher = more signal, called active from +8 up or from −8 down.
In assay [20] the target is NADPH oxidase 5 (Homo sapiens) (UniProt Q96PH1). The assay can be described thus: NOX5-dependent H2O2 signal modulators, primary screen, NOX inhibitor project, cell-based, HEK293-NOX5, Amplex Red fluorescence (AID 1161). The settings on record: HEK293-NOX5, ionomycin, 45 min, higher = more signal.

Activity calls are given as the source filed them. Unless noted, the rule behind the calls is not given here.

NADPH oxidase 4 (Homo sapiens), sequence (Q9NPH5 whole entry, looked up): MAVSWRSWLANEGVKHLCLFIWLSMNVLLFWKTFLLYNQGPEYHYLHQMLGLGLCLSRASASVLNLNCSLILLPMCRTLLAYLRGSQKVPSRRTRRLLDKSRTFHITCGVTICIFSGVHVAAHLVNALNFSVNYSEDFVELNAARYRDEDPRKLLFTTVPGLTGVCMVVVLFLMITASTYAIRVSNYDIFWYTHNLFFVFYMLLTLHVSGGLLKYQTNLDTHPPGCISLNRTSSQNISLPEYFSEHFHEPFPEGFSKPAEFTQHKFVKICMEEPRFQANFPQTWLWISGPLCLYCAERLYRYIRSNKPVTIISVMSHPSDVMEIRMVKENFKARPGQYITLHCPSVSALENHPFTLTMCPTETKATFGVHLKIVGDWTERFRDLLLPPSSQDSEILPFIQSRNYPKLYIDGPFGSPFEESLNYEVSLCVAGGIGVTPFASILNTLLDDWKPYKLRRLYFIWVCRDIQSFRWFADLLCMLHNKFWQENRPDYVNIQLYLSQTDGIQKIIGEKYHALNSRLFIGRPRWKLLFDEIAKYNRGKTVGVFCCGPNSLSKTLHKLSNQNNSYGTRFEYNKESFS
Torsin-1A (Homo sapiens), sequence (O14656 whole entry, looked up): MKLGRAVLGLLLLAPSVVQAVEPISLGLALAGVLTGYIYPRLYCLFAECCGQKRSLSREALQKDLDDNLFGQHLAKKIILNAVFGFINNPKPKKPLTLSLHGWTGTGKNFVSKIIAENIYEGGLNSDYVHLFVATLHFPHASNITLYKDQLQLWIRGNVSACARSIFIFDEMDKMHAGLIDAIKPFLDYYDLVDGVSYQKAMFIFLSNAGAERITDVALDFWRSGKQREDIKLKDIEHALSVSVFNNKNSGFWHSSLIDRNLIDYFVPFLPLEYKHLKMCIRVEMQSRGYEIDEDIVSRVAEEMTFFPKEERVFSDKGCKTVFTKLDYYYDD
Streptavidin (Streptomyces avidinii), sequence (P22629 whole entry, looked up): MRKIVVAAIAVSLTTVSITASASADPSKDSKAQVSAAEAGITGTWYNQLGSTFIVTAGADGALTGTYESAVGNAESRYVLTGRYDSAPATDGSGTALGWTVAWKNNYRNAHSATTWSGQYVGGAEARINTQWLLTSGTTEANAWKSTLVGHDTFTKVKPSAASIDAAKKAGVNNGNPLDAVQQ
NADPH oxidase 2 (Homo sapiens), sequence (P04839 whole entry, looked up): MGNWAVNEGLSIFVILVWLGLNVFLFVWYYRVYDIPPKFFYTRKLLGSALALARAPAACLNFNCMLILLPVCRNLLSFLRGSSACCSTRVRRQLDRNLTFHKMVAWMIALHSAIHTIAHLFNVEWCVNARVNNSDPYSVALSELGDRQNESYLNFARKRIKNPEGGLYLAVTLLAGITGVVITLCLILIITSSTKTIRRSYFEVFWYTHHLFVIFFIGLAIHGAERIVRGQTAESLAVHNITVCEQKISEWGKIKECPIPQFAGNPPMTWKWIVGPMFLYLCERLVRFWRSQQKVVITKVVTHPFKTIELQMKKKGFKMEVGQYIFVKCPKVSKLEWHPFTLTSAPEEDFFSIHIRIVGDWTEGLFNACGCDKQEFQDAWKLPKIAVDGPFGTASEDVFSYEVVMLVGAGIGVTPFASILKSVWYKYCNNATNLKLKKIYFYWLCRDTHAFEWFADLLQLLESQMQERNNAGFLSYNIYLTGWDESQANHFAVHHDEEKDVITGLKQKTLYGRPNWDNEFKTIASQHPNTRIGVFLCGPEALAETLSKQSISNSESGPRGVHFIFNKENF
NADPH oxidase 5 (Homo sapiens), sequence (Q96PH1 whole entry, looked up): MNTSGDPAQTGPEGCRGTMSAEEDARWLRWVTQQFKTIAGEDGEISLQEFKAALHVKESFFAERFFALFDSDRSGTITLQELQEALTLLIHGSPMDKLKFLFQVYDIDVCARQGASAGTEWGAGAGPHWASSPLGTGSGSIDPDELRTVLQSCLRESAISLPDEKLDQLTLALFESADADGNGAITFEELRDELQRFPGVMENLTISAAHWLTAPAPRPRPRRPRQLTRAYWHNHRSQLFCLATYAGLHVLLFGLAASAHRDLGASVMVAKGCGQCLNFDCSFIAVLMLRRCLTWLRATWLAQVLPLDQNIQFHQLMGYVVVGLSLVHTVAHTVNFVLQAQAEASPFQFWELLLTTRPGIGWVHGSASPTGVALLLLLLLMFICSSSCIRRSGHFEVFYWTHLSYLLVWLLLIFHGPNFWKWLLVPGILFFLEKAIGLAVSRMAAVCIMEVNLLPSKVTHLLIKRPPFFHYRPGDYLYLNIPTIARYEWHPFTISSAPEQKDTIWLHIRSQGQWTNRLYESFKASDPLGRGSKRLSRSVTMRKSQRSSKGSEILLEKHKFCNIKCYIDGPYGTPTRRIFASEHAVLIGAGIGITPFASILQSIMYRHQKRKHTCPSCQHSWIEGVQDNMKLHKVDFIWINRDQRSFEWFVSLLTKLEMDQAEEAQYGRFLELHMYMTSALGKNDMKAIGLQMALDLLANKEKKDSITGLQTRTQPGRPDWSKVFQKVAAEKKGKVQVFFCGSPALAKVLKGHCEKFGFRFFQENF

In the case of `COC(=O)C1=CCC(c2cccc(Cl)c2)O1` (stereo not given), the composite z-score in assay [1] was -0.241; in [6], -0.0713; in assay [7] it was 0.0742; with Torsin-1A (Homo sapiens) [8] it was 0.0026; with Torsin-1A (Homo sapiens) [9], -0.58; in assay [10], -0.534. Also, the composite z-score in assay [12] is -0.0111. In addition, the z-score was -4.35 (inactive) in assay [2]; -1.52 (inactive) in assay [3]; 0.388 (inactive) in [4]; -0.551 (inactive) in [5]; -0.367 (inactive) in assay [11]; 11.4 (active) in assay [13]. Also, the z-score in assay [14] was -0.39 (inactive); in assay [15] it was 0.784 (inactive); in assay [16] it was -0.963 (inactive); in assay [17], 0.61; in [18], -3.94 (inactive); in [19], -1.6 (inactive). This molecule showed a z-score in assay [20] of -4.15.
Take `CO[C@H]1COC(=O)[C@@H]2CCCN2C(=O)CC=C[C@@H](C)[C@H](OC)COC(=O)CC=C[C@@H]1C`: the composite z-score is 0.191 in assay [1]; -0.689 in [6]; -0.0858 in [7]; 1.49 in the assay with Torsin-1A (Homo sapiens) [8]; 1.27 with Torsin-1A (Homo sapiens) [9]; 1.98 in assay [10]. This molecule displayed a composite z-score in assay [12] of -0.0974. In addition, the z-score in assay [2] is -1.32 (inactive); in assay [3] it was -1.11 (inactive); in assay [4], 2.42 (inactive); in assay [5], 0.104 (inactive); in [11] it was 0.604 (inactive); in assay [13] it was -0.0558 (inactive). Besides, the z-score is -1.3 (inactive) in assay [14]; -0.464 (inactive) in [15]; -1.7 (inactive) in assay [16]; 2.35 in assay [17]; -0.331 (inactive) in [18]; 0.631 (inactive) in [19]. This molecule also registered a z-score in [20] of 0.557.
Consider `COCCOC(=O)N1C(=O)[C@@]2(c3cc(C#CC4(O)CCCCCC4)ccc31)[C@H](c1ccc(OCCO)cc1)N1[C@H](c3ccccc3)[C@H](c3ccccc3)OC(=O)[C@H]1[C@@H]2C(=O)NC[C@H](O)c1ccccc1`, for which the composite z-score in [1] stood at 0.524; in assay [6] it was 0.246; in [7], 0.0658; with Torsin-1A (Homo sapiens) [8], 0.225; with Torsin-1A (Homo sapiens) [9], 0.514; in assay [10], 1.23. In assay [12], this molecule had a composite z-score of 0.43. Besides, the z-score in [2] is -5.42 (inactive); in assay [3], -0.903 (inactive); in assay [4] it was -0.61 (inactive); in assay [5] it was 0.753 (inactive); in assay [11], 1.02 (inactive); in [13] it was 2.18 (inactive). Besides, the z-score in assay [14] is 0.524 (inactive); in assay [15] it was 0.735 (inactive); in assay [16], -0.494 (inactive); in assay [17], 1.47; in [18], 1.79 (inactive); in assay [19], 0.858 (inactive). The molecule further gave a z-score in [20] of -1.31.
`Cc1ccc(C2CC=C(C(=O)O)CN2S(=O)(=O)c2ccc(C)cc2)cc1` (stereo not given): the composite z-score is 0.212 in assay [1]; 0.169 in assay [6]; -0.024 in assay [7]; 0.427 with Torsin-1A (Homo sapiens) [8]; 0.426 with Torsin-1A (Homo sapiens) [9]; -0.065 in [10]. For the same molecule, the composite z-score in [12] was -0.0294. For the same molecule, the z-score in [2] was 0.0273 (inactive); in [3], -0.119 (inactive); in assay [4] it was -0.378 (inactive); in assay [5] it was 0.707 (inactive); in assay [11], -1.29 (inactive); in [13], 1.26 (inactive). The z-score in [14] was 0.838 (inactive); in assay [15], 0.927 (inactive); in assay [16], 0.98 (inactive); in assay [17], -0.51; in assay [18], -0.446 (inactive); in assay [19], -1.44 (inactive). Also, the z-score in assay [20] worked out at 0.321.
As for `CC(=O)OC[C@H]1O[C@H](CC=NOC[C@@H](C)[C@H](OCc2ccccc2)C(C)C)C=C[C@@H]1OC(C)=O`, the composite z-score in assay [1] was -0.0373; in assay [6], -0.0152; in assay [7], -0.0504; in the assay with Torsin-1A (Homo sapiens) [8], -0.0387; in the assay with Torsin-1A (Homo sapiens) [9], 0.0881; in assay [10] it was 0.583. The molecule further came in with a composite z-score in assay [12] of -0.101. The z-score is -0.23 (inactive) in assay [2]; -0.369 (inactive) in [3]; 2.04 (inactive) in assay [4]; 0.494 (inactive) in [5]; -0.0083 (inactive) in [11]; 1.25 (inactive) in [13]. The z-score in assay [14] was 0.766 (inactive); in [15], 0.712 (inactive); in assay [16] it was 0.343 (inactive); in [17], -0.0212; in assay [18], -0.401 (inactive); in assay [19], -0.344 (inactive). For the same molecule, the z-score in assay [20] was -2.35.
As for `C[C@@H](c1ccccc1)N1C(=O)[C@H]2[C@H]3[C@H](O)C=CC(=O)[C@@H]3CC[C@H]2C1=O`, the composite z-score is -0.143 in [1]; 0.831 in assay [6]; 0.0422 in assay [7]; 0.445 in the assay with Torsin-1A (Homo sapiens) [8]; 0.0746 with Torsin-1A (Homo sapiens) [9]; 0.593 in assay [10]. Further, the composite z-score in assay [12] was -0.193. For the same molecule, the z-score in assay [2] was -1.8 (inactive); in [3] it was 0.715 (inactive); in assay [4], 0.247 (inactive); in assay [5], -0.323 (inactive); in [11], -0.0347 (inactive); in [13] it was -0.352 (inactive). The z-score in assay [14] was 0.101 (inactive); in [15], -0.555 (inactive); in assay [16], -0.284 (inactive); in assay [17], 0.674; in assay [18] it was 1.56 (inactive); in assay [19], -0.0276 (inactive). The z-score in assay [20] is -0.276.
Regarding `CC(C)CON=C1C[C@@H](O)[C@@H](O)[C@@H]2[C@@H]3C(=O)N(Cc4ccccc4)C(=O)[C@@H]3CC[C@@H]12`, the composite z-score in assay [1] was 0.0819; in assay [6], -0.354; in assay [7], -0.071; with Torsin-1A (Homo sapiens) [8] it was 0.407; with Torsin-1A (Homo sapiens) [9] it was 0.16; in assay [10], 0.305. In assay [12], this molecule came in with a composite z-score of 0.148. The z-score in assay [2] is 0.674 (inactive); in [3], 0.579 (inactive); in [4], -0.203 (inactive); in assay [5] it was 0.462 (inactive); in assay [11], 0.102 (inactive); in [13], 0.252 (inactive). Moreover, the z-score in [14] was 0.227 (inactive); in assay [15], 0.65 (inactive); in [16] it was -0.0378 (inactive); in [17], 0.524; in assay [18], 1.39 (inactive); in [19], 0.387 (inactive). The z-score in assay [20] was -0.0393.
On to `C#CCCCON=C1C[C@@H](O)[C@@H](O)[C@@H]2[C@@H]3C(=O)N([C@@H](C)c4ccccc4)C(=O)[C@@H]3CC[C@H]12`, for which the composite z-score in assay [1] was -0.216; in assay [6], 0.029; in [7] it was -0.128; with Torsin-1A (Homo sapiens) [8] it was 0.258; in the assay with Torsin-1A (Homo sapiens) [9] it was 0.126; in assay [10] it was 0.552. For the same molecule, the composite z-score in assay [12] was determined as 0.75. The z-score in assay [2] is -3.38 (inactive); in [3] it was -0.0158 (inactive); in assay [4], 2.61 (inactive); in assay [5], -0.428 (inactive); in [11] it was -1.08 (inactive); in assay [13] it was 0.553 (inactive). Also, the z-score in assay [14] was -0.645 (inactive); in assay [15], -0.318 (inactive); in assay [16], -2.13 (inactive); in assay [17], -0.235; in [18], -0.599 (inactive); in [19], -1.21 (inactive). This molecule also came in with a z-score in assay [20] of 0.579.

Values taken from PubChem BioAssay.
